Among the data in PubChem BioAssay (EPA / NIEHS) are AC50 and outcome values, retold here.

SMILES strings stand for the structures. Results filed as inconclusive are left out. Activity calls are given as the source filed them. How the source made its calls: active means hit-call score of the fitted dose curve at least 0.9, where 1 is the maximum; inconclusive means response in the unintended direction; inactive means score below 0.9.

The target of test [1] is guinea pig Serotonin, 5-Hydroxytryptamine Receptor 4 (5HT4), HTR4 (gene 100135548) (UniProt O70528). The test can be described thus: NVS_GPCR_g5HT4: NovaScreen (NVS) G Protein-Coupled Receptor Assay for guinea pig Serotonin, 5-Hydroxytryptamine Receptor 4 (5HT4) (AID 2283294). In short, it runs like this: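 Guinea pig striatal membranes; radioligand competitive displacement, filtration and scintillation counting after 1 h. Primary screen in duplicate at 25 uM; actives then tested in concentration series; loss of binding signal fitted relative to DMSO.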

Test [2] deals with rat Serotonin, 5-Hydroxytryptamine Receptor (5HT), Non-Selective Binding, Htr1a (gene 24473) (UniProt P19327). The test can be described thus: NVS_GPCR_r5HT_NonSelective: NovaScreen (NVS) G Protein-Coupled Receptor Assay for rat Serotonin, 5-Hydroxytryptamine Receptor (5HT), Non-Selective Binding (AID 2283295). In short, it runs like this: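 Radioligand displacement on rat cortical membranes, 1 h incubation, filter-based scintillation counting. Primary duplicates at 25 uM, actives retested in concentration series; loss of signal fitted against DMSO as baseline.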

Test [3] has as its target rat Adrenergic, Alpha 1A Receptor (Adra1A), Adra1a (gene 29412) (UniProt P43140). The test can be described thus: NVS_GPCR_rAdra1A: NovaScreen (NVS) G Protein-Coupled Receptor Assay for rat Adrenergic, Alpha 1A Receptor (Adra1A) (AID 2283296). In short, it runs like this:
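Rat cortical membranes pretreated with chlorethyl clonidine; competitive radioligand displacement, 1 h. Filter-based scintillation counting. Primary screen in duplicate at 25 uM, actives followed in concentration series.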

Test [4] relates to rat Adrenergic, Alpha 1B Receptor (Adra1B), gene 24173. The test can be described thus: NVS_GPCR_rAdra1B: NovaScreen (NVS) G Protein-Coupled Receptor Assay for rat Adrenergic, Alpha 1B Receptor (Adra1B) (AID 2283297). The method in brief:
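Rat liver membranes, radioligand displacement with filter-based scintillation detection, 1 h incubation. Primary screen in duplicate at 25 uM; actives retested in concentration series; activity relative to DMSO.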

Test [5] deals with rat Adrenergic Receptor, Alpha 2 (Adra2), Non-selective Binding, Adra2a (gene 25083) (UniProt P22909). The test can be described thus: NVS_GPCR_rAdra2_NonSelective: NovaScreen (NVS) G Protein-Coupled Receptor Assay for rat Adrenergic Receptor, Alpha 2 (Adra2), Non-selective Binding (AID 2283299). In short, it runs like this:
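Rat cortical membranes, radioligand competitive displacement read by filter-based scintillation counting 1.25 hours after dosing. Primary screen in duplicate at 25 uM; actives followed up in concentration series.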

The target of test [6] is rat Histamine Receptor (H3), Hrh3 (gene 85268) (UniProt Q9QYN8). The test can be described thus: NVS_GPCR_rH3: NovaScreen (NVS) G Protein-Coupled Receptor Assay for rat Histamine Receptor (H3) (AID 2283303). The method in brief:
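Rat forebrain membranes incubated 1 h with compound; radioligand displacement measured by filter-based scintillation counting. Single-concentration duplicates at 25 µM, then concentration-response up to 50 µM, relative to DMSO.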

The next test concerns the target Adra2b (gene 24174) (UniProt P19328). The test can be described thus: NVS_GPCR_rmAdra2B: NovaScreen (NVS) G Protein-Coupled Receptor Assay for hybird cells Adrenergic, Alpha 2B Receptor (Adra2B) (AID 2283306). The method in brief:
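Radioligand filter-binding assay on membrane proteins from neuroglioma/blastoma hybrid cells (rodent), 1 h after dosing; scintillation counting, loss of signal vs DMSO. Primary screen in duplicate at 25 uM, actives then run in concentration series.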

Test [7] addresses rat Neurokinin-1 Receptor (NK1), Tacr1 (gene 24807) (UniProt P14600). The test can be described thus: NVS_GPCR_rNK1: NovaScreen (NVS) G Protein-Coupled Receptor Assay for rat Neurokinin-1 Receptor (NK1) (AID 2283309). The method in brief: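 Rat submaxillary gland membranes; radioligand displacement read by filter-based scintillation counting after 1 h. Primary screen in duplicate at 25 uM; actives retested in concentration series; loss of binding fitted versus DMSO.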

Test [8] addresses rat Opioid Receptor, Non-selective Sodium (Na+) Binding, Oprm1 (gene 25601) (UniProt P33535). The test can be described thus: NVS_GPCR_rOpiate_NonSelectiveNa: NovaScreen (NVS) G Protein-Coupled Receptor Assay for rat Opioid Receptor, Non-selective Sodium (Na+) Binding (AID 2283311). The method in brief:
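Rat forebrain membranes, radioligand displacement with filter scintillation counting, 1.5 h incubation. Screened in duplicate at 25 µM; hits then run in concentration-response up to 50 µM; loss of binding fitted versus DMSO.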

Test [9] concerns the target rat Opioid Receptor, Non-selective Binding, Oprm1 (gene 25601) (UniProt P33535). The test can be described thus: NVS_GPCR_rOpiate_NonSelective: NovaScreen (NVS) G Protein-Coupled Receptor Assay for rat Opioid Receptor, Non-selective Binding (AID 2283318). In short, it runs like this:
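Rat forebrain membranes, cell-free radioligand binding with filter-based scintillation counting, read 1.5 h after dosing. Primary screen in duplicate at 25 uM; actives retested in concentration series. Loss of signal versus DMSO baseline scored.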

A further test concerns NCBI gene 24521. The test can be described thus: NVS_IC_rKATPCh: NovaScreen (NVS) Ion Channel Assay for rat Potassium Channel, ATP-Sensitive (KATPCh) (AID 2283319). In short, it runs like this:
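Rat cortical membranes; radioligand binding at ATP-sensitive K channel site, filter-based scintillation counting 2 h after dosing. Single-point duplicate screen at 25 uM, hits rerun in concentration-response up to 50 uM; loss of signal versus DMSO.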

The target of test [10] is Sodium channel protein type 1 subunit alpha (Rattus norvegicus) (UniProt P04774). The test can be described thus: NVS_IC_rNaCh_site2: NovaScreen (NVS) Ion Channel Assay for rat Sodium Channel, Site 2 (NaCh) (AID 2283322).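 Further: hit means loss of radioligand binding signal relative to DMSO so AC50 marks displacement.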 In short, it runs like this: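 Membranes: rat forebrain. Format: competitive radioligand displacement, filter separation, scintillation readout, 1 h exposure. Primary screen in duplicate at 25 uM; actives retested in concentration series.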

Test [11] addresses rat Gamma-Aminobutyric Acid Type A Receptor, Non-Selective (GABAR-NonSelective), Gabra1 (gene 29705) (UniProt P62813). The test can be described thus: NVS_LGIC_rGABAR_NonSelective: NovaScreen (NVS) Ligand-Gated Ion Channel Assay for rat Gamma-Aminobutyric Acid Type A Receptor, Non-Selective (GABAR-NonSelective) (AID 2283326). In short, it runs like this:
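Radioligand displacement on rat whole-brain extract, 1 h, filter scintillation readout; signal loss fitted versus DMSO. Primary screen in duplicate at 25 uM; hits (e.g. ≥30% inhibition) retested in concentration-response up to 50 uM.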

Test [12] concerns the target rat Neonicotinoid receptor (NNR), Chrna7 (gene 25302) (UniProt Q05941). The test can be described thus: NVS_LGIC_rNNR_BungSens: NovaScreen (NVS) Ligand-Gated Ion Channel Assay for rat Neonicotinoid receptor (NNR) (AID 2283315). In short, it runs like this:
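Radioligand displacement binding on rat cortical membranes, 2.5 h incubation, filtration and scintillation counting. Loss of specific binding fitted relative to DMSO.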

Test [13] has as its target human Serotonin, 5-Hydroxytryptamine Receptor 3 (5HT3), HTR3A (gene 3359) (UniProt P46098). The test can be described thus: NVS_LGIC_h5HT3: NovaScreen (NVS) Ligand-Gated Ion Channel Assay for human Serotonin, 5-Hydroxytryptamine Receptor 3 (5HT3) (AID 2283325). In short, it runs like this:
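Radioligand displacement binding to human 5-HT3 from HEK293 membranes, read by filter-based scintillation counting after 1 h. Screen at 25 uM in duplicate; chemicals passing threshold were retested in concentration-response up to 50 uM.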

Test [14] addresses rat Adrenergic Receptor, Beta (Adrb), Non-selective Binding, Adrb1 (gene 24925) (UniProt P18090). The test can be described thus: NVS_GPCR_rAdrb_NonSelective: NovaScreen (NVS) G Protein-Coupled Receptor Assay for rat Adrenergic Receptor, Beta (Adrb), Non-selective Binding (AID 2283298). In short, it runs like this:
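Non-selective beta-adrenergic radioligand binding in rat cortical membranes, 1 h incubation, filter-based scintillation read-out. Primary screen 25 uM in duplicate; hits retested in concentration-response up to 50 uM, DMSO baseline.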

Test [15] can be described thus: NVS_IC_rCaDHPRCh_L: NovaScreen (NVS) Ion Channel Assay for rat Calcium Channel, Type L, Dihydropyridine Site (CaDHPRCh_L) (AID 2283320). The method in brief:
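Radioligand binding to dihydropyridine site on rat cortical membranes, filter-based scintillation counting, 1 h after dosing. Screened in duplicate at 25 uM; actives rerun in concentration-response up to 50 uM. Loss of signal versus DMSO baseline.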

Chain of rat Adrenergic Receptor, Alpha 2 (Adra2), Non-selective Binding, Adra2a (gene 25083) (P22909 whole entry, looked up): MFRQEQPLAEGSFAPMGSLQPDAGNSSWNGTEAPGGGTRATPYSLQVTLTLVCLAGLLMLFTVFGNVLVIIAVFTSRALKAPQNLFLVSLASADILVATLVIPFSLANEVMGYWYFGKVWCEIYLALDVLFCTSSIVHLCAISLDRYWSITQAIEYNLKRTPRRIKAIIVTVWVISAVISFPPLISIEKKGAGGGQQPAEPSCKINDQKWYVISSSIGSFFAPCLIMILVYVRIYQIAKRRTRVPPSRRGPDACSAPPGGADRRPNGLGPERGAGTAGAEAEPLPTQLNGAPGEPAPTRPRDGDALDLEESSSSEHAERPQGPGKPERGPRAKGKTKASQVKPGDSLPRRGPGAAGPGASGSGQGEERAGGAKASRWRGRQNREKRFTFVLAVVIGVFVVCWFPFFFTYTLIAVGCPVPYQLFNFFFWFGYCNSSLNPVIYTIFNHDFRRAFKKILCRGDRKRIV
Chain of guinea pig Serotonin, 5-Hydroxytryptamine Receptor 4 (5HT4), HTR4 (gene 100135548) (O70528 whole entry, looked up): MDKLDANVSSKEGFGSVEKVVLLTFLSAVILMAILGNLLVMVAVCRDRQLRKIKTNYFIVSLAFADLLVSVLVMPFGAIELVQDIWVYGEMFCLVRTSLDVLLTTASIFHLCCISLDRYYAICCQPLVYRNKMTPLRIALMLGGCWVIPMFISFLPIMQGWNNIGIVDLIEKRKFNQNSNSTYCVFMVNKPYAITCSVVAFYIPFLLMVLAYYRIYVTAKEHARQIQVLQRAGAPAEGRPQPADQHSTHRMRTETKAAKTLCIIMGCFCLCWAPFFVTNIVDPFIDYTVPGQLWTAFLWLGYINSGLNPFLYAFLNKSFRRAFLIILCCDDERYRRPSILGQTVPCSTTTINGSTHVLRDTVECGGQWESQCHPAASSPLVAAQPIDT
Chain of rat Neonicotinoid receptor (NNR), Chrna7 (gene 25302) (Q05941 whole entry, looked up): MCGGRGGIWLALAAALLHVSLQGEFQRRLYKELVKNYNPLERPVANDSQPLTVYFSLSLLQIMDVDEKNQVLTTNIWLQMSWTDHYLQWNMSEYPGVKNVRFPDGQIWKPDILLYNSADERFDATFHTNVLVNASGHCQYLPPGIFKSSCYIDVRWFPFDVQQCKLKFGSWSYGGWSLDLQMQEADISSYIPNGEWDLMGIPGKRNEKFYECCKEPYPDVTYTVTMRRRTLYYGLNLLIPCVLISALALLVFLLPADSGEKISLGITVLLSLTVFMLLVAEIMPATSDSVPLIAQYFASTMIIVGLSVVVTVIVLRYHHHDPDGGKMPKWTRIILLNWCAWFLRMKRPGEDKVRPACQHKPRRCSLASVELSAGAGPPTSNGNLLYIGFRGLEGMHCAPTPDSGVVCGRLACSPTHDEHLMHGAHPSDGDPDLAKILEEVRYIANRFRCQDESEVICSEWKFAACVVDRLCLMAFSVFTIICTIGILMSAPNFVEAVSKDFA
Chain of rat Opioid Receptor, Non-selective Binding, Oprm1 (gene 25601) (P33535 whole entry, looked up): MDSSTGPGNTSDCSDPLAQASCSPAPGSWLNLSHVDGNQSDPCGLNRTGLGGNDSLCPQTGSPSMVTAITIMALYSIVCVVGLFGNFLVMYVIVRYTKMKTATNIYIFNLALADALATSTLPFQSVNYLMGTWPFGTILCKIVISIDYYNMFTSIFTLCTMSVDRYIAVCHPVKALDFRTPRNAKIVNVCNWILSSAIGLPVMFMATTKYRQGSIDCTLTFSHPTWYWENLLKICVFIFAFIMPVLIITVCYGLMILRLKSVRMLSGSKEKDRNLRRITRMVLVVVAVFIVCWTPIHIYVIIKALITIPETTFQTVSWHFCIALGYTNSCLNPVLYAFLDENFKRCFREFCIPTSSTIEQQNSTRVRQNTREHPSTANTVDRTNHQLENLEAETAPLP
Chain of rat Opioid Receptor, Non-selective Sodium (Na+) Binding, Oprm1 (gene 25601) (P33535 whole entry, looked up): as above
Chain of rat Histamine Receptor (H3), Hrh3 (gene 85268) (Q9QYN8 whole entry, looked up): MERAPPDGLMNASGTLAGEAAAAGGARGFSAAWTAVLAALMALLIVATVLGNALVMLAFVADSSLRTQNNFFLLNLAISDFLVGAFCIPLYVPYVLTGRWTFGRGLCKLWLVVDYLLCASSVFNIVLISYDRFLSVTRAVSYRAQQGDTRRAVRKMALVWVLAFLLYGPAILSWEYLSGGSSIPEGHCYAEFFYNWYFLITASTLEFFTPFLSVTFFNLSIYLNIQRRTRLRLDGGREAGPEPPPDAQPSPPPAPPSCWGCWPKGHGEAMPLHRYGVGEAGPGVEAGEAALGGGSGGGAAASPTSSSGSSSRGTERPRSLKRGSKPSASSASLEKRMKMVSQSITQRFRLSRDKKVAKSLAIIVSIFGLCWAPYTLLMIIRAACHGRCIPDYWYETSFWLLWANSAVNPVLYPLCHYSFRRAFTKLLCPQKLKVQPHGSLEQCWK
Chain of rat Serotonin, 5-Hydroxytryptamine Receptor (5HT), Non-Selective Binding, Htr1a (gene 24473) (P19327 whole entry, looked up): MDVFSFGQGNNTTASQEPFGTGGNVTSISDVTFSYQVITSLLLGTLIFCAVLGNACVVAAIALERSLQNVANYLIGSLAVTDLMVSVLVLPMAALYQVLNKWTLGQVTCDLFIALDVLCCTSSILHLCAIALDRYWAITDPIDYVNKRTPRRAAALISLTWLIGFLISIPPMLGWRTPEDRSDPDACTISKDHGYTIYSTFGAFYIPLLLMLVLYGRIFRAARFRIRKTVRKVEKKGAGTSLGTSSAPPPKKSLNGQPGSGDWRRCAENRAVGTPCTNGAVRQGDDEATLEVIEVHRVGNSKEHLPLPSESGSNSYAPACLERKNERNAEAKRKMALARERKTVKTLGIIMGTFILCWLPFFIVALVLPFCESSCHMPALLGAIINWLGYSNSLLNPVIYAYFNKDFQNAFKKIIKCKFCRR
Chain of rat Gamma-Aminobutyric Acid Type A Receptor, Non-Selective (GABAR-NonSelective), Gabra1 (gene 29705) (P62813 whole entry, looked up): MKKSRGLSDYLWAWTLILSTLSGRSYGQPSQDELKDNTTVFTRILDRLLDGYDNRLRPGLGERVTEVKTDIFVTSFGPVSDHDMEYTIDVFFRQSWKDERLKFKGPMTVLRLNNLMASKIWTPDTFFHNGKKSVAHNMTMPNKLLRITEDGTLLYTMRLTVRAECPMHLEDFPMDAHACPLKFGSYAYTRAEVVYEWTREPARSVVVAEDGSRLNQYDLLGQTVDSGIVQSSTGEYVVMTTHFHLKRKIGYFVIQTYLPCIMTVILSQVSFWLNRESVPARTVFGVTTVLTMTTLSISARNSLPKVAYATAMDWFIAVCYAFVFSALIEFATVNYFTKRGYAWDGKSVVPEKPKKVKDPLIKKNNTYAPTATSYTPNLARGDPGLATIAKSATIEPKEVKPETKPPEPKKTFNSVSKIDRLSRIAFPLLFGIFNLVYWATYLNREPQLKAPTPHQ
Chain of Adra2b (gene 24174) (P19328 whole entry, looked up): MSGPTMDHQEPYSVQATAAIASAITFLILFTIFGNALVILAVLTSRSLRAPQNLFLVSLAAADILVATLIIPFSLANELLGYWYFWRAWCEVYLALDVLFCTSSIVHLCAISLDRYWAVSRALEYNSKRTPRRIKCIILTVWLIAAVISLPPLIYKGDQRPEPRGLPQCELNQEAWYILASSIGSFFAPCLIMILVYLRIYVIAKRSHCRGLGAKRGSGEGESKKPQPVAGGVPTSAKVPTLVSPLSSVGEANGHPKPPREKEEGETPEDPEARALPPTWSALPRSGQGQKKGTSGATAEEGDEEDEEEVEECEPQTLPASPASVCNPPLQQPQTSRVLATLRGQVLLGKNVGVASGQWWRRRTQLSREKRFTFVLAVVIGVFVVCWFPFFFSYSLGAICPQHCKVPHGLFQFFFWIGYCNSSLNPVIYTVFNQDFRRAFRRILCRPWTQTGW
Chain of rat Adrenergic Receptor, Beta (Adrb), Non-selective Binding, Adrb1 (gene 24925) (P18090 whole entry, looked up): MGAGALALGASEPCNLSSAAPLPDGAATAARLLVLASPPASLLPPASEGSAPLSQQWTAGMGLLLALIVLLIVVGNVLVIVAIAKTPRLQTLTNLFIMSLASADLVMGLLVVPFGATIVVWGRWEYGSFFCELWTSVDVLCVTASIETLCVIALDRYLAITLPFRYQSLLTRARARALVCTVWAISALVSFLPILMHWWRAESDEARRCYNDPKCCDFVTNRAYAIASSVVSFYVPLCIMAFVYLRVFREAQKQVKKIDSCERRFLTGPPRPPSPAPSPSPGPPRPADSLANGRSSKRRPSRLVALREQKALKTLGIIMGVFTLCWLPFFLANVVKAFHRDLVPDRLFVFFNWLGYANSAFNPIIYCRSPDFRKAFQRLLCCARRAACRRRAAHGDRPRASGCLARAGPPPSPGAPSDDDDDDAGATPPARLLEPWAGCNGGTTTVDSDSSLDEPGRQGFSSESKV
Chain of rat Neurokinin-1 Receptor (NK1), Tacr1 (gene 24807) (P14600 whole entry, looked up): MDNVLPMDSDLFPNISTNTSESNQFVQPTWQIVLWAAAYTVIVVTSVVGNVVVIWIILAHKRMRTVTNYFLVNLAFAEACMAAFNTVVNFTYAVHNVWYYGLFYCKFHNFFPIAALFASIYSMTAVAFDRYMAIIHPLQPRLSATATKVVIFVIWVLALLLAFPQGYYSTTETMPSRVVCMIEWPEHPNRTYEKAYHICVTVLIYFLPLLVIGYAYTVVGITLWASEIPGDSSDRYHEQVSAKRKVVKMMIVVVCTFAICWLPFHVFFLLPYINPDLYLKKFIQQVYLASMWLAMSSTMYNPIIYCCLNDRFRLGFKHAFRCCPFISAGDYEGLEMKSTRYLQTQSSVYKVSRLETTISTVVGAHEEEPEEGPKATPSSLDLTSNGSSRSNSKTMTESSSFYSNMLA

Consider `N=C(N)c1ccc(OCCCCCOc2ccc(C(=N)N)cc2)cc1`, for which the AC50 is 2.4 µM (active) in test [1]; 14 µM (active) in test [2]; 1.32 µM (active) in test [3]; 1.06 µM (active) in test [4]; 3.49 µM (active) in test [5]; 0.362 µM (active) in [6]. The AC50 with Adra2b (gene 24174) was 9.06 µM (active); in test [8], 18.4 µM (active); in test [9] it was 5.6 µM (active); in test [10], 16.1 µM (active). The call (in test [7]; in the test with NCBI gene 24521; in test [11]) was inactive.

Consider `CN(C)CCOC(c1ccccc1)c1ccccc1`, for which the molecule was classed as inactive in test [1], in [6] and in test [8]. For the same molecule, the AC50 is 7.06 µM (active) in [2]; 9.65 µM (active) in [4]; 8.43 µM (active) in test [5]; 3.12 µM (active) in the test with Adra2b (gene 24174); 7 µM (active) in test [9]; 3.25 µM (active) in test [10].

Regarding `CCOC(=O)CN[C@@H](C(=O)N1CC[C@H]1C(=O)NCc1ccc(/C(N)=N/O)cc1)C1CCCCC1`, in test [10], the AC50 is 0.00287 µM (active).

On to `NC(=NCCCCCCN=C(N)/N=C(\N)Nc1ccc(Cl)cc1)/N=C(\N)Nc1ccc(Cl)cc1`, for which the AC50 in test [5] was 17.6 µM (active); in test [12], 38.3 µM (active). Besides, in [10], the call was inactive.

On to `C=CC(=O)OCCN(CC)CC`, for which the call in test [10] was inactive.

For the molecule `CCCCC(CC)C(=O)O` (stereo not drawn), the result in test [13] was inactive.

`COC1=CC(=O)C[C@@H](C)[C@]12Oc1c(Cl)c(OC)cc(OC)c1C2=O`: the AC50 in [5] is 3.69 µM (active).

On to `Clc1ccc(Nc2nnc(Cc3ccncc3)c3ccccc23)cc1`, for which the half-maximal activity concentration (AC50) in test [10] was 2.08 µM (active).

Turning to `CC1CNCC(C)O1` (stereo not drawn), in test [12], the AC50 was 25 µM (active).

For the molecule `CCCCCc1ccc(O)cc1`, the AC50 in [10] was 1.07 µM (active).

Turning to `O=C(CCCN1CCC(O)(c2ccc(Cl)cc2)CC1)c1ccc(F)cc1`, the AC50 is 1.75 µM (active) in test [1], 18.2 µM (active) in [14], 3.15 µM (active) in test [15] and 0.376 µM (active) in test [10].

As to `CCCCCCCCCCCCOS(=O)(=O)O`, in the test with NCBI gene 24521, the molecule was classed as inactive. In [11], the AC50 was 5.96 µM (active).

What is called AC50 is the midpoint of the concentration-response curve, whichever way the signal moves.
